These results are taken from the supplement of paper PMC8540655.

SMILES strings stand for the structures. Unmarked numbers belong to inactive results.

For the first test, the system named is Aedes aegypti larvae. The test is described as follows: larval motility relative to same well at 0 h (fraction); higher = more motile (less active compound), active = 0.4 or less. The conditions noted are these: 10 µM; 2 h. On the procedure: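 MMV Pandemic Response Box compounds were tested at 10 µM (1% v/v DMSO) on Aedes aegypti larvae (18-24 h after hatching, about 10 per well, 96-well plates). Motility was quantified with INVAPP (200-frame movies) at 0, 2 and 24 h. Each well's motility was divided by its own 0 h score, and the median of 3 independent screens is reported.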
As to `CCCCCCCCCN1C[C@@H](O)[C@H](O)[C@@H](O)[C@@H]1CO`, the larval motility was 0.996.
In the case of `CCCCN1C[C@H](O)[C@@H](O)[C@H](O)[C@H]1CO`, the larval motility is 0.87.
The same measure, in the same setting: the same measure for `O=C(NCc1ccccc1Cl)c1cnc2ccccc2n1`: 1.23; for `Cc1cc(Nc2ccc(F)cc2)nc(SCc2nc3ccccc3[nH]2)n1`: 0.661; for `COc1ccc(SC(=O)N[C@H](CCC(=O)O)C(=O)O)cc1`: 0.861.
As for `O=C(O)COc1cccc2c1CC[C@](O)(COC(=O)N(c1ccccc1)c1ccccc1)C2`, the larval motility is 0.909.
Regarding `CC(C)/N=c1\cc2n(-c3ccc(Cl)cc3)c3ccccc3nc-2cc1Nc1ccc(Cl)cc1`, the larval motility is 0.957.
Take `CO/N=C(\C(=O)N[C@@H]1C(=O)N2C(C(=O)OCOC(=O)C(C)(C)C)=C(/C=C\c3scnc3C)CS[C@H]12)c1csc(N)n1`: the larval motility was 1.51.
For `COc1cc(NC(=O)CN2C(=O)NC(c3ccccc3)(c3ccccc3)C2=O)cc(OC)c1`, the larval motility was 0.866.
Regarding `O=C(/C=C/n1cnc(-c2cc(C(F)(F)F)cc(C(F)(F)F)c2)n1)NNc1cnccn1`, the larval motility was 0.908.
`O=C(c1ccccc1)N1CCN(c2ccccc2NC(=O)C(Cl)(Cl)Cl)CC1`: the larval motility was 1.33.
As to `CCCCCCC1c2ccc(O)cc2Oc2cc(O)ccc21`, the larval motility is 0.468.
Take `O=c1ccc2ncc(=O)n3c2n1CC3CN1CCC(NCc2cc3c(cn2)OCCC3)CC1` (stereo not given): the larval motility is 0.641.
Take `CN(C)[C@@H]1C(=O)C(C(N)=O)=C(O)[C@@]2(O)C(=O)C3=C(O)c4c(O)c(NC(=O)CN5CCCC5)cc(F)c4C[C@H]3C[C@@H]12`: the larval motility was 0.841.
As to `COc1nc2ccc(Br)cc2cc1[C@@H](c1ccccc1)[C@@](O)(CCN(C)C)c1cccc2ccccc12`, the larval motility is 0.838.
As for `O=C(O)c1cc(-c2ccc(Br)cc2)nc2ccc(Cl)cc12`, the larval motility is 1.05.
As for `CC(C)Nc1nc2cc(Cl)c(Cl)cc2n1[C@H]1O[C@@H](CO)[C@H](O)[C@@H]1O`, the larval motility is 1.1.
Consider `Nc1nc(=O)c(Br)c(-c2cccc(Cl)c2)[nH]1`, for which the larval motility was 0.895.
As for `O=C(O)C(Cc1c[nH]c2ccccc12)N1C(=O)c2ccccc2C1=O` (stereo not given), the larval motility is 1.75.
As to `COc1ccc2c(c1OC)C(=O)OC2C1c2c(cc3c(c2OC)OCO3)CCN1C` (stereo not given), the larval motility is 0.987.

Staying with this test, now noted: 10 µM; 24 h.
`CCCCCCCCCN1C[C@@H](O)[C@H](O)[C@@H](O)[C@@H]1CO`: the larval motility is 1.3.
On to `CCCCN1C[C@H](O)[C@@H](O)[C@H](O)[C@H]1CO`, for which the larval motility is 0.809.
In the case of `O=C(NCc1ccccc1Cl)c1cnc2ccccc2n1`, the larval motility was 0.674.
As for `Cc1cc(Nc2ccc(F)cc2)nc(SCc2nc3ccccc3[nH]2)n1`, the larval motility is 0.622.
`COc1ccc(SC(=O)N[C@H](CCC(=O)O)C(=O)O)cc1`: the larval motility is 0.93.
With `O=C(O)COc1cccc2c1CC[C@](O)(COC(=O)N(c1ccccc1)c1ccccc1)C2`, the larval motility was 0.745.
In the case of `CC(C)/N=c1\cc2n(-c3ccc(Cl)cc3)c3ccccc3nc-2cc1Nc1ccc(Cl)cc1`, the larval motility was 0.786.
`CO/N=C(\C(=O)N[C@@H]1C(=O)N2C(C(=O)OCOC(=O)C(C)(C)C)=C(/C=C\c3scnc3C)CS[C@H]12)c1csc(N)n1`: the larval motility is 1.18.
As for `COc1cc(NC(=O)CN2C(=O)NC(c3ccccc3)(c3ccccc3)C2=O)cc(OC)c1`, the larval motility was 1.08.
Consider `O=C(/C=C/n1cnc(-c2cc(C(F)(F)F)cc(C(F)(F)F)c2)n1)NNc1cnccn1`, for which the larval motility was 1.
In the case of `O=C(c1ccccc1)N1CCN(c2ccccc2NC(=O)C(Cl)(Cl)Cl)CC1`, the larval motility is 0.669.
For the compound `CCCCCCC1c2ccc(O)cc2Oc2cc(O)ccc21`, the larval motility is 0.989.
Regarding `O=c1ccc2ncc(=O)n3c2n1CC3CN1CCC(NCc2cc3c(cn2)OCCC3)CC1` (stereo not given), the larval motility is 0.964.
With `CN(C)[C@@H]1C(=O)C(C(N)=O)=C(O)[C@@]2(O)C(=O)C3=C(O)c4c(O)c(NC(=O)CN5CCCC5)cc(F)c4C[C@H]3C[C@@H]12`, the larval motility is 1.78.
For the compound `COc1nc2ccc(Br)cc2cc1[C@@H](c1ccccc1)[C@@](O)(CCN(C)C)c1cccc2ccccc12`, the larval motility was 0.679.
As for `O=C(O)c1cc(-c2ccc(Br)cc2)nc2ccc(Cl)cc12`, the larval motility was 0.76.
As to `CC(C)Nc1nc2cc(Cl)c(Cl)cc2n1[C@H]1O[C@@H](CO)[C@H](O)[C@@H]1O`, the larval motility was 0.602.
For the compound `Nc1nc(=O)c(Br)c(-c2cccc(Cl)c2)[nH]1`, the larval motility was 0.972.
As to `O=C(O)C(Cc1c[nH]c2ccccc12)N1C(=O)c2ccccc2C1=O` (stereo not given), the larval motility was 1.18.
With `COc1ccc2c(c1OC)C(=O)OC2C1c2c(cc3c(c2OC)OCO3)CCN1C` (stereo not given), the larval motility was 0.828.
